HttQ103 aggreg: mutant huntingtin aggregation inhibition; actives 1.1% (n = 220,000); Potency, µM (series often up to 46.1 µM), for the others: top-dose activity change, negative = inhibition, hits mostly inhibitors; PC12 HttQ103-GFP aggregates, Acumen cytometry, 40 h; active means well fitted curve in the direction sought with a large enough effect; inconclusive means small, poorly fitted or top-dose-only effect, or another doubt; inactive means no such curve, though single readings can be large; an effect the other way counts as inactive or inconclusive; further: on the % scale 0 is the no-effect control and ±100 the full control effect; nearly all actives have a fitted effect of over 60% in size
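Huntingtin Q103 exon 1–GFP aggregates in induced PC12 cells (100 nM tebufenozide) were quantified by cytometry from lysates, with compounds dosed in titration.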
ALDH1A1 block: blocks purified human ALDH1A1 activity; P00352; Purified ALDH1A1, NADH fluorescence, propionaldehyde substrate; Potency, µM (titrated, usually from 75.3 µM), for the others: top-dose activity, negative = inhibition, most hits filed as inhibitors; actives 7.3% (n = 220,000); AID 1030;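 further: plate controls were no enzyme wells and a reference inhibitor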
Lamin A splicing: changes lamin A minigene splicing in HeLa cells; Potency, µM (top dose mostly 46.1 µM), for the others: at the top dose ratio change, negative = inhibition, most hits filed as inhibitors; AID 1487; actives 0.01% (n = 200,000); HeLa LMNA splicing GFP/RFP minigene ratio, 48 h; active means well fitted inhibition curve with a large enough effect in the signal ratio, with a control signal flat, not every such curve was filed as active; inconclusive means small, poorly fitted or top-dose-only effect, or effect the other way, or a change in a side signal; the % refers to the signal ratio; further: on the % scale 0 is the no-effect control and ±100 the full control effect
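S3 HeLa cells stably expressing lamin A-EGFP splicing minigene plus DsRed2, 600 cells/well, 48 h compound exposure at 37C. Laser-scanning cytometry; analysed as GFP (500-530 nm)/RFP (575-640 nm) total intensity ratio; 0.5% DMSO vehicle.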
HTT cytoprotect: protects HTT-Q103 PC12 cells, measured by ATP. PC12 HTT-Q103 induced, cytoprotection, ATP luminescence, 40 h. actives 0.14% (n = 230,000). AID 1471. Potency, µM (series often up to 56.4 µM), without a hit: cytoprotection (ATP increase), hits mostly activators; active means well fitted curve in the direction sought with a large enough effect; inconclusive means small, poorly fitted or top-dose-only effect, or another doubt; inactive means no such curve, though single readings can be large; an effect the other way counts as inactive or inconclusive; further: % of control where 0% means no effect; nearly all actives have a fitted effect of over 45% in size
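Huntington model: PC12 line, ecdysone-inducible HTTQ103 exon1–GFP, tebufenozide 100 nM. Test articles in a dose series. Endpoint luminescence from cellular ATP.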
HPGD inh: HPGD (human) dehydrogenase inhibition; Potency, µM, without a hit: at the highest dose activity change, negative = inhibition, actives largely listed as inhibitors; purified HPGD, NADH fluorescence kinetic, PGE2 substrate; P15428; actives 4.3% (n = 150,000); further: on the % scale 0 is the no-effect control and ±100 the full control effect
Target sequence (P15428 whole entry, looked up): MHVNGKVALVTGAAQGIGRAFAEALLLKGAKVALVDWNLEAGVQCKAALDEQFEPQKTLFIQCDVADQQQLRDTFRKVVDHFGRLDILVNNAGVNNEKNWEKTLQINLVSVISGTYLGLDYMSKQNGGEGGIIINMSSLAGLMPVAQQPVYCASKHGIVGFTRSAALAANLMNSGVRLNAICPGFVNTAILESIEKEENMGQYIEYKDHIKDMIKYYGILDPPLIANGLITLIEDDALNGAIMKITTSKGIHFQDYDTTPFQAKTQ
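20 nM HPGD preincubated 15 min at room temperature with compound in 50 mM Tris-HCl pH 8, 0.01% Tween 20. Started with 1 mM NAD+ and 30 uM prostaglandin E2; NADH fluorescence (360/450 nm) read 5 times over 30-s intervals, last minus first.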
JMJD2E inh: blocks human JMJD2E demethylase activity; JMJD2E catalytic domain, FDH-coupled NADH fluorescence (FDH is formaldehyde dehydrogenase); AID 2147; actives 1.6% (n = 230,000); Potency, µM (highest dose often 57.1 µM), without a hit: at the top dose activity change, negative = inhibition, hits mostly inhibitors;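 further: 0% = wells with enzyme and -100% = buffer wells without enzyme; nearly all actives have a fitted effect of over 50% in size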
Target sequence (B2RXH2 1-337 limits assumed): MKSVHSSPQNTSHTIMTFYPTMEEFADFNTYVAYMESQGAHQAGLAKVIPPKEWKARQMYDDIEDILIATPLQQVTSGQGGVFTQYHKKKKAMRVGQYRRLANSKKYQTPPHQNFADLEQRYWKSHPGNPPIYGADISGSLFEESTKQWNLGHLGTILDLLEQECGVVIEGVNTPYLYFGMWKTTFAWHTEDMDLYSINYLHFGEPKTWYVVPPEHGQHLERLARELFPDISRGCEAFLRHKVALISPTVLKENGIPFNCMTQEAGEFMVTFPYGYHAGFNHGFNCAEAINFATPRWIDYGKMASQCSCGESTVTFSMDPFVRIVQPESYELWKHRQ
The depositor's hits bear a star; u = inconclusive; x = no result shown; [ ] = remark or other dose. Shown are actives, neighbours in structure and some others; about 9.2% of the full set was active somewhere. Unless noted, the call rests on the fitted dose curve; in most records, active means well fitted inhibition curve with a large enough effect (not every such curve was filed as active); inconclusive means small, poorly fitted or top-dose-only effect, or another doubt; inactive means no such curve, though single readings can be large or run the other way. Potency means the concentration at half of the fitted maximal effect.

SMILES | HttQ103 aggreg | ALDH1A1 block | Lamin A splicing | HTT cytoprotect | HPGD inh | JMJD2E inh
O=C(CSc1ncccn1)NCc1ccc(F)cc1 | 14% | 10% | 3% | -11% | -8% | -1%
Cc1c(C(=O)NCc2ccc3c(c2)cc(C)n3C)cccc1[N+](=O)[O-] | 1% | 6% | -4% | x | 1.8µM* | u
COCCn1nnnc1SCC(=O)Nc1ccc2c(c1)OCO2 | x | 20µM* | -10%[46 µM] | x | x | -17%
O=C(Cn1cnc([N+](=O)[O-])n1)N/N=C/c1ccccc1O | 8.9µM* | 3% | -3% | -55% | -4% | 25µM*
O=C1C=C(Nc2ccccc2)C(=O)c2ccccc21 | 11µM* | u | u | -134% | x | 2%
O=S(=O)(NCc1ccncc1)c1ccc(Br)s1 | 2.5µM* | 5% | u | -27%[0.074 µM] | -12% | -6%
O=C1c2ccccc2C(=O)c2c1oc(C(F)(F)F)c2C(=O)c1ccccc1 | 5µM* | u | u | -98%[10 µM] | -16% | 10%
O=C(/C=C/c1ccc(Cl)cc1)c1cccnc1 | 15%[9.22 µM] | -12% | u | -29% | -13% | 5%
COc1ccc(CNc2oc(COc3ccc(Cl)cc3)nc2C#N)cc1 | u | -5% | u | -25% | -23% | 1%
CS(=O)(=O)N(CC(=O)Nc1ccccc1C(=O)N1CCCC1)c1cccc([N+](=O)[O-])c1 | -5%[9.22 µM] | 16µM* | -14%[46 µM] | -34% | x | 9%
O=C1C2C3C=CC(C3)C2C(=O)N1c1ccccc1 (stereo not given) | 1% | -1% | u | 20% | -14% | 4%
COc1ccc(-c2noc(CSc3nc(N)c(-c4ccccc4)c(=O)[nH]3)n2)cc1OC | 6% | u | -19% | 4%[0.074 µM] | 16µM* | -10%
Cc1ccc(C)c(NC(=O)C(=O)NCC(c2cccnc2)N2CCN(c3ccc(F)cc3)CC2)c1 (stereo not given) | x | x | -6%[46 µM] | x | x | x
CCOC(=O)C1CCN(C(=O)c2cc3ccc4ccc(C)[nH]c4c3n2)CC1 | x | x | 15%[46 µM] | x | x | x
COC(=O)NC(c1ccccc1)[C@@]1(C(=O)OC)CCCC1=O (stereo not given in full) | x | 12%[13.5 µM] | x | -19%[10 µM] | x | x
Nc1cc(=O)[nH]c(SC/C=C/c2ccccc2)n1 | -27% | -2% | -4% | -77% | -6% | -1%
Cc1ccc(-c2noc(CCC(=O)NCc3ccco3)n2)cc1 | 14% | u | 14% | 2% | 28µM* | -2%
Cc1cnc(CNc2nc(-c3ccc(C(=O)N(C)C)cc3)nc3ccccc23)cn1 | x | 5% | -4% | -48% | 14µM* | u
Oc1c(C(c2cccs2)N2CCN(c3ccccc3)CC2)ccc2cccnc12 (stereo not given) | 12% | 2µM* | u | -32% | 1.8µM* | 7.9µM*
O=C1CC(Nc2ccc(N3CCOCC3)cc2)C(=O)N1c1ccccc1F (stereo not given) | 23% | 14µM* | -9% | -22%[10 µM] | -14% | 5%
c1ccc(-c2nnc3sc(-c4ccncc4)nn23)cc1 | 6% | u | 2% | -7% | -14% | -21%
NC(=O)c1ccccc1-c1nc(-n2ccnc2)c2ccccc2n1 | x | 9% | -21% | -20% | x | x
O=C(ONc1ccc(N=NC(=O)c2ccccc2O)cc1)c1ccccc1 | u | u | 5% | 14%[10 µM] | u | -28%
O=[N+]([O-])c1ccc(/C=N/n2c(COc3ccccc3)n[nH]c2=S)cc1 | 8% | 28µM* | 4% | 0% | 5µM* | -13%
Cn1cccc1Cc1nnc(SCC(=O)NCc2ccccc2Cl)n1-c1ccc(F)cc1 | -3% | -13% | -6% | 4% | -5% | -8%
SMILES | HttQ103 aggreg | ALDH1A1 block | Lamin A splicing | HTT cytoprotect | HPGD inh | JMJD2E inh
O=C(Cc1ccccc1)Nc1cccc(N2CCCC2)c1 | 16% | 14µM* | -13% | -20%[0.074 µM] | u | u
O=C1CCC2S/C(=C/Nc3ccc(C(F)(F)F)cc3)C(=O)N12 (stereo not given) | 1% | 13µM* | 7%[46 µM] | -69% | x | -2%
Cc1ccc(-c2nc3scc(CCNS(=O)(=O)c4ccc(Oc5ccccc5)cc4)n3n2)cc1 | x | x | -6%[46 µM] | x | x | x
C/C(Cl)=C/CCl | x | u | x | 5% | -7% | x
OC(CNCc1ccccc1)Cn1ccc2ccccc21 (stereo not given) | 3% | u | 11% | x | -12% | u
CCOC(=O)C1=NOC2C(=O)N(c3ccc(Cl)cc3Cl)C(=O)C12 (stereo not given) | -4% | 0.71µM* | x | u | x | -24%
CCCCNC(=S)Nc1cccc(C(C)=O)c1 | 2% | 5% | -3% | 13%[10 µM] | 32µM* | -26%
Cc1ccccc1CNC(=O)c1ccccc1C(=O)O | 0.0089µM* | 10% | 0% | x | -7% | 7%
CCOc1ccc(N=C/C=C/c2ccccc2)c(O)c1 | -3%[9.22 µM] | x | x | 16%[10 µM] | x | 10µM*
Cc1nc(SC2CC(=O)N(c3ccc([N+](=O)[O-])cc3)C2=O)nc2c1CCCC2 (stereo not given) | 25% | 1.8µM* | 4% | -17% | -19% | 7%
Cc1nn(C)cc1CNC(=O)Nc1ccc(Cl)c(Cl)c1 | -14% | -16% | 1% | 0% | 16µM* | 8%
Cc1cccc(N(CC(=O)N2CCCC2)S(=O)(=O)c2ccccc2)c1C | 1% | -2% | 6% | -6% | -13% | 4%
CC(C)N1C(=O)S/C(=C/c2cccnc2)C1=O | 3% | 13µM* | 12% | -17% | 1% | -2%
Cn1c(C(=O)NCC2CCCO2)cc2oc3ccccc3c21 (stereo not given) | -16% | -7% | u | -24% | 1.4µM* | 2%
Cc1ccc(-n2cc[nH]c2=S)cc1C | 4% | u | -7% | 5%[10 µM] | 22µM* | 1%
COC(=O)[C@@H]1C[C@@]2(O)[C@@H](O)[C@@H](O)[C@@H](O)C[C@H]2N1Cc1ccc(N2CCOCC2)cc1 | x | 3% | x | -34% | -7% | -12%
CCC(=O)CCC(=O)c1ccc2ccccc2c1 | -6% | u | 8% | -28%[10 µM] | -26% | 6%
O=C(Nc1ccc(Br)c(Cl)c1)c1ccco1 | -15% | -13% | -3% | -17%[0.074 µM] | 22µM* | -5%
CCc1nnc(NC(=O)CSc2nnc(-c3ccco3)o2)s1 | -16% | 6% | x | -27% | x | -9%
Cc1ccc2nc(N3CCN(C(=O)C4COc5ccccc5O4)CC3)sc2c1 (stereo not given) | x | x | 5%[46 µM] | x | x | x
Cc1cccc(OCC(=O)Nc2ccc(C(=O)c3ccc(C(=O)O)cc3)cc2)c1 | -3% | 8% | u | 29% | x | 9%
CC1(C)O[C@H]2O[C@@H]([C@H](O)CON3C(=O)c4ccccc4C3=O)[C@H](O)[C@H]2O1 | x | 24%[13.5 µM] | x | -7%[10 µM] | x | x
Cc1ccc(-c2c3c(nc4sc(C(N)=O)c(N)c24)CCCC3)o1 | -16% | u | 7% | x | u | -12%
Cc1cc2nc(C3CCN(Cc4nnnn4Cc4ccccc4)CC3)[nH]c2cc1C | 5% | u | u | 0% | -3% | 5%
COc1ccc(C(C)(C)C)cc1NC(=O)c1c(C)noc1C | 0.56µM* | 1% | -2% | 0% | -10% | 5%
CCc1[nH]nc2c1C1(CCN(C(=O)c3ccccc3)CC1)C(C#N)=C(N)O2 | -9% | u | 6% | -10% | -7% | 2%
CC(=O)Nc1c(O)nc(SCC(=O)Nc2cccc(C)c2)[nH]c1=O | u | -7% | 7% | -53%[10 µM] | -8% | -1%
CCOC(=O)N1CCN(c2c(NCc3ccccc3OC)c(=O)c2=O)CC1 | 2% | u | -12% | -7% | 16µM* | -19%

Screening results as filed in PubChem BioAssay.
